Data from PubChem BioAssay (NCI).
About 79,000 compounds went through this panel and 15% of them were active in at least one assay; those are over-represented in the sample as a whole. Calls of active or inactive are those of the source. Rule as the data show it: active = growth inhibition above about 70%; inactive = the rest.

Tests used:
[1] = NCI Yeast Anticancer Drug Screen. Data for the rad52 strain (AID 147);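 also: 0% = growth of vehicle-treated control cultures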; details: S. cerevisiae rad52 mutant growth inhibition, stronger effect = higher value
Method in brief: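 Read-out: growth inhibition versus vehicle-treated controls. Cells were a DNA repair-deficient yeast strain treated with compounds.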

[2] = NCI Yeast Anticancer Drug Screen. Data for the wt1 strain (AID 149);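 also: 0% = growth of vehicle-treated wt1 cultures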; details: S. cerevisiae wt1 strain (SPY 50644) growth inhibition, stronger effect = higher value
Method in brief: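 Vehicle-normalised growth inhibition; strain wt1; compound exposure.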

[3] = NCI Yeast Anticancer Drug Screen. Data for the rad50EPP+ strain (AID 151);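 also: 0% = growth of vehicle-treated control cultures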; details: S. cerevisiae rad50 mutant strain, stronger effect = higher value
Method in brief: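 Growth inhibition read against vehicle controls in rad50EPP+ yeast, a strain altered in DNA damage repair, after compound exposure.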

[4] = NCI Yeast Anticancer Drug Screen. Data for the mgt1 strain (AID 153); details: S. cerevisiae mgt1 mutant growth inhibition, stronger effect = higher value
Method in brief: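 mgt1 yeast grown with test compound; read-out is growth inhibition versus vehicle-treated cultures.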

[5] = NCI Yeast Anticancer Drug Screen. Data for the rad50 strain (AID 155);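 also: 0% = growth of vehicle-only cultures of the same strain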; details: S. cerevisiae rad50 strain growth inhibition, stronger effect = higher value
Method in brief: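 A DNA repair-deficient yeast mutant serves as the test organism; compound-induced growth inhibition is calculated against vehicle-treated cells.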

[6] = NCI Yeast Anticancer Drug Screen. Data for the mec2-1 strain (AID 157); details: S. cerevisiae mec2-1 strain, stronger effect = higher value
Method in brief: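 Yeast mec2-1 mutant treated with compound. Readout: growth inhibition vs vehicle controls.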

[7] = NCI Yeast Anticancer Drug Screen. Data for the rad14 strain (AID 159);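 also: 0% = growth of vehicle-treated control cultures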; details: S. cerevisiae rad14 strain growth inhibition, stronger effect = higher value
Method in brief: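 Vehicle-treated cultures served as the baseline for growth inhibition of a DNA repair-mutant yeast strain exposed to each compound.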

[8] = NCI Yeast Anticancer Drug Screen. Data for the sgs1 mgt1 strain (AID 161);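 also: 0% = growth of cultures given vehicle only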; details: S. cerevisiae sgs1 mgt1 strain, stronger effect = higher value
Method in brief: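 Mutant yeast exposed to compound; growth scored against vehicle-only wells.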

[9] = NCI Yeast Anticancer Drug Screen. Data for the CLN2oe strain (AID 163);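 also: 0% = growth of vehicle-only control cultures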; details: S. cerevisiae CLN2oe strain, stronger effect = higher value
Method in brief: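 Read-out: yeast growth inhibition, expressed relative to vehicle-only controls. The strain bears an engineered cell-cycle alteration.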

[10] = NCI Yeast Anticancer Drug Screen. Data for the cln2 rad14 strain (AID 165);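 also: 0% = growth equal to vehicle treated cultures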; details: S. cerevisiae cln2 rad14 strain, stronger effect = higher value
Method in brief: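 cln2 rad14 yeast strain; compound exposure; growth inhibition read vs vehicle controls.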

[11] = NCI Yeast Anticancer Drug Screen. Data for the bub3 strain (AID 167); details: S. cerevisiae bub3 mutant strain, stronger effect = higher value
Method in brief: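 Inhibition values come from growth of compound-treated mutant yeast normalised to vehicle-treated controls.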

[12] = NCI Yeast Anticancer Drug Screen. Data for the wt2 strain (AID 169);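 also: 0% = growth of vehicle-treated yeast cultures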; details: S. cerevisiae wt2 strain growth inhibition, stronger effect = higher value
Method in brief: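 Read-out: growth inhibition versus vehicle-treated control cultures after compound exposure of the yeast strain.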

[13] = NCI Yeast Anticancer Drug Screen. Data for the mlh1 strain (AID 171);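 also: 0% = growth of vehicle-treated control cultures of the same strain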; details: S. cerevisiae mlh1 strain growth inhibition, stronger effect = higher value
Method in brief: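 Read-out: growth inhibition versus vehicle controls. Strain: engineered yeast with a defined DNA repair or cell cycle defect, compound-treated.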

[14] = NCI Yeast Anticancer Drug Screen. Data for the mlh1 rad18 strain (AID 175); details: S. cerevisiae mlh1 rad18 strain growth inhibition, stronger effect = higher value
Method in brief: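 Yeast w/ defined DNA-repair lesions; compound exposure; growth vs vehicle controls → % inhibition.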

[15] = NCI Yeast Anticancer Drug Screen. Data for the rad18 strain (AID 177); details: S. cerevisiae rad18 mutant growth inhibition, stronger effect = higher value
Method in brief: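 Readout: growth inhibition vs vehicle controls. Cells: genetically altered yeast strain, DNA repair defect.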

[16] = at 5.0 µM (retest, dose inferred, filed as 0.5)
[17] = at 50.0 µM (retest, dose inferred, filed as 5.0)

Measured: growth inhibition

COC1C(O)C(C)OC(OC2C(Oc3cccc4c(O)c5c(=O)oc6ccc(C)c7c(=O)oc(c34)c5c67)OC(C)C(O)C2O)C1O (stereo not drawn)
inactive: [1]; at 1.2 µM 41% | [1]; at 3.7 µM 67% | [2]; at 1.2 µM 6% | [2]; at 3.7 µM 2% | [2]; at 11.0 µM 8% | [2]; at 33.0 µM 17% | [2]; at 100.0 µM 12% | [3]; at 1.2 µM 7% | [3]; at 3.7 µM 22% | [3]; at 11.0 µM 31% | [3]; at 33.0 µM 39% | [3]; at 100.0 µM 35% | [4]; at 1.2 µM -4% | [4]; at 3.7 µM 7% | [4]; at 11.0 µM -4% | [4]; at 33.0 µM 25% | [4]; at 100.0 µM 18% | [5]; at 1.2 µM 57% | [5]; [16] 29% | [5]; [17] 68% | [6]; at 1.2 µM 1% | [6]; at 3.7 µM 4% | [6]; [16] 25% | [6]; at 11.0 µM 9% | [6]; at 33.0 µM 18% | [6]; [17] 15% | [6]; at 50.0 µM 33.8% | [6]; at 100.0 µM 34% | [7]; at 1.2 µM 5% | [7]; at 3.7 µM 9% | [7]; at 11.0 µM 20% | [7]; at 33.0 µM 30% | [7]; at 100.0 µM 32% | [8]; [16] 28% | [8]; [17] -2% | [8]; at 50.0 µM 3.65% | [9]; at 1.2 µM 1% | [9]; at 3.7 µM 1% | [9]; at 11.0 µM 9% | [9]; at 33.0 µM 2% | [9]; at 100.0 µM 17% | [10]; [16] 19% | [10]; [17] 5% | [10]; at 50.0 µM -3.1% | [11]; at 1.2 µM -5% | [11]; at 3.7 µM -3% | [11]; [16] 23% | [11]; at 11.0 µM -1% | [11]; at 33.0 µM -2% | [11]; [17] -5% | [11]; at 50.0 µM 57.7% | [11]; at 100.0 µM 14% | [12]; at 1.2 µM 0% | [12]; at 3.7 µM 3% | [12]; at 11.0 µM 12% | [12]; at 33.0 µM 22% | [12]; at 100.0 µM 20% | [13]; at 1.2 µM 0% | [13]; at 3.7 µM 6% | [13]; at 11.0 µM 9% | [13]; at 33.0 µM 17% | [13]; at 100.0 µM 30% | [14]; [16] -2% | [14]; [17] -4% | [14]; at 50.0 µM 46.2% | [15]; at 1.2 µM 6% | [15]; at 3.7 µM 3% | [15]; at 11.0 µM 17% | [15]; at 33.0 µM 21% | [15]; at 100.0 µM 16%
active: [1]; at 11.0 µM 85% | [1]; at 33.0 µM 87% | [1]; at 100.0 µM 89% | [5]; at 3.7 µM 78% | [5]; at 11.0 µM 83% | [5]; at 33.0 µM 84% | [5]; at 50.0 µM 88% | [5]; at 100.0 µM 84%
